Reference: PubChem BioAssay (NCATS)
Activity calls are given as the source filed them. Calls follow the shape of the dose curve; as a rule, active = well fitted curve in the direction sought with a large enough effect (not every such curve was filed as active); inconclusive = small, poorly fitted or top-dose-only effect, or effect the other way, or another doubt; inactive = no such curve, though single readings can be large or run the other way.

biological target: Pyruvate kinase PKM (Homo sapiens) (UniProt P14618); assay: qHTS Assay for Activators of Human Muscle Pyruvate Kinase (AID 954); details: purified human muscle pyruvate kinase, luciferase-coupled luminescence, 1 h; series mostly up to 57.5 µM
Procedure: NIH Molecular Libraries Screening Centers Network [MLSCN]
NIH Chemical Genomics Center [NCGC]
Wael M. Rabeh, Lyudmila Nedyalkova and Hee-Wan Park [Structural Genomics Consortium, 100 College St. Toronto, Ontario, Canada]
Human pyruvate kinase muscle 2 enzyme was supplied as a highly purified (>95% pure) preparation by the Structural Genomics Consortium in Toronto (Ontario, Canada) and was assayed for its ability to generate ATP from ADP using phosphoenolpyruvate (PEP) as a substrate. ATP generation was detected in a coupled reaction by luciferase-mediated luminescence, an ATP-dependent process. Pyruvate kinase substrates, PEP and ADP, were present in the assay at Km and approximately […]-fold below Km respectively. The enzyme was assayed at an intermediate level of activity to screen for inhibitors and activators.
NCGC Assay Protocol Summary:
Three uL of substrate mix (final concentration, 50 mM imidazole pH 7.2, 50 mM KCl, 7 mM MgCl2, 0.5 mM PEP, 0.1 mM ADP, 0.01% Tween 20, 0.05% BSA) was dispensed into 1536 well plates. 23 nL of compound were delivered by a pin tool and 1 uL of enzyme mix (final concentration, 0.1 nM pyruvate kinase, 50 mM imidazole pH 7.2, 0.05% BSA) was added. Plates were incubated at room temperature for 1 hour. Two uL of detection and kinase stop mix (PKLight, Cambrex) was added, the plates centrifuged, and luminescence read by a ViewLux (Perkin Elmer) at 5 second exposure/plate. Data were normalized to the uninhibited and AC100 inhibition (no enzyme or 110 uM N-methyl-2,3-diphenyl-1,2,4-thiadiazol-5-imine; CID: 682802; LOPAC-S-4063). To monitor activation, 0.3 nM pyruvate kinase was included in one control column.

Pyruvate kinase PKM (Homo sapiens), sequence (P14618 whole entry, looked up): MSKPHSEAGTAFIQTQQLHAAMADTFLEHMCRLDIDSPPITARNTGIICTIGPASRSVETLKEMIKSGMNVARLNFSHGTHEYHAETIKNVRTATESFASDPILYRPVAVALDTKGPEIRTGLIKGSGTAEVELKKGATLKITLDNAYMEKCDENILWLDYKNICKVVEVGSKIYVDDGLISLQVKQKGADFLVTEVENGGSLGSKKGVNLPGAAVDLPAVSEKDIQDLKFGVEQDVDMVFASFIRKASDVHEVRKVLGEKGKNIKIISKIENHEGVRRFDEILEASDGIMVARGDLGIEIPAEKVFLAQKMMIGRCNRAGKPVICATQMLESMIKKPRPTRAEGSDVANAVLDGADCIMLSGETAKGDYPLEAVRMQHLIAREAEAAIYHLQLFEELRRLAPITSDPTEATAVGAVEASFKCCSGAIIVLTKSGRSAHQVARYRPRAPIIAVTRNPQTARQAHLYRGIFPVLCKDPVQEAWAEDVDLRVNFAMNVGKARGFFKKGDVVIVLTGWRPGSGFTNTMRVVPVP

Row | Compound | outcome
1 | Clc1ccccc1C(c1ccccc1)(c1ccccc1)n1ccnc1 | inactive
2 | CN(Cc1cnc2nc(N)nc(N)c2n1)c1ccc(C(=O)N[C@@H](CCC(=O)O)C(=O)O)cc1 | inactive
3 | NCCCCCC(=O)O | inactive
4 | Cn1ccc2cc3c(cc21)CCN3C(=O)Nc1cccnc1 | inactive
5 | Cc1cn([C@H]2C=C[C@@H](CO)O2)c(=O)[nH]c1=O | inactive
6 | CN(C)CCC=C1c2ccccc2C=Cc2ccccc21 | inactive
7 | CN1CCN(C2=Nc3cc(Cl)ccc3Nc3ccccc32)CC1 | inactive
8 | CCCCc1oc2ccccc2c1C(=O)c1cc(I)c(OCCN(CC)CC)c(I)c1 | inactive
9 | O=c1[nH]cc(F)c(=O)[nH]1 | inactive
10 | O=C(C1CCCCC1)N1CC(=O)N2CCc3ccccc3C2C1 (stereo not given) | inactive
11 | CCc1cccc2c3c([nH]c12)C(CC)(CC(=O)O)OCC3 (stereo not given) | inactive
12 | O=C(Nc1ccc([N+](=O)[O-])cc1Cl)c1cc(Cl)ccc1O | inactive
13 | CC(C)Cc1ccc(C(C)C(=O)O)cc1 (stereo not given) | inactive
14 | Cc1cnc(C(=O)NCCc2ccc(S(=O)(=O)NC(=O)NC3CCCCC3)cc2)cn1 | inactive
15 | O=C1c2c(O)ccc(O)c2C(=O)c2c(NCCNCCO)ccc(NCCNCCO)c21 | inactive
16 | CN(C)CCCN1c2ccccc2CCc2ccc(Cl)cc21 | inactive
17 | OCCN1CCN(CCCN2c3ccccc3Sc3ccc(C(F)(F)F)cc32)CC1 | inactive
18 | Cc1ccccc1N1C(=O)c2cc(S(N)(=O)=O)c(Cl)cc2NC1C (stereo not given) | inactive
19 | CN1CCC(=C2c3ccccc3C=Cc3ccccc32)CC1 | inactive
20 | Nc1nc2c(ncn2COC(CO)CO)c(=O)[nH]1 | inactive

Row | Compound | outcome
21 | CC(C)C(=O)Nc1ccc([N+](=O)[O-])c(C(F)(F)F)c1 | inactive
22 | Clc1ccc(C(c2ccccc2Cl)C(Cl)Cl)cc1 (stereo not given) | inactive
23 | Cc1cc(C(C)(C)C)cc(C)c1CC1=NCCN1 | inactive
24 | NC12CC3CC(CC(C3)C1)C2 | inactive
25 | Cn1c(=O)c2[nH]cnc2n(C)c1=O | inactive
26 | CN(C)c1nc(N(C)C)nc(N(C)C)n1 | inactive
27 | CN1CCC(=C2c3ccccc3CC(=O)c3sccc32)CC1 | inactive
28 | Cn1c(=O)c2c(ncn2C)n(C)c1=O | inactive
29 | NS(=O)(=O)c1cc2c(cc1Cl)NCNS2(=O)=O | inactive
30 | NCCc1cnc[nH]1 | inactive
31 | NC(=O)OCC(COC(N)=O)c1ccccc1 | inactive
32 | COc1nc(C)nc(Cl)c1NC1=NCCN1 | inactive
33 | CCOC(=O)c1ncn2c1CN(C)C(=O)c1cc(F)ccc1-2 | inactive
34 | Cc1ccc(C(=O)Nc2ccc(S(=O)(=O)O)c3cc(S(=O)(=O)O)cc(S(=O)(=O)O)c23)cc1NC(=O)c1cccc(NC(=O)Nc2cccc(C(=O)Nc3cc(C(=O)Nc4ccc(S(=O)(=O)O)c5cc(S(=O)(=O)O)cc(S(=O)(=O)O)c45)ccc3C)c2)c1 | inactive
35 | O=c1c(-c2ccc(O)cc2)coc2cc(O)cc(O)c12 | inactive
36 | CN1C(C(=O)Nc2ccccn2)=C(O)c2ccccc2S1(=O)=O | inactive
37 | Nc1ccn([C@H]2CC[C@@H](CO)O2)c(=O)n1 | inactive
38 | C[C@](N)(Cc1ccc(O)c(O)c1)C(=O)O | inactive
39 | NC(=O)NO | inactive
40 | COc1ccc2[nH]cc(CCNC(C)=O)c2c1 | inactive
